Out of some 130,000 compounds screened, about 2,500 (1.9%) were called active.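 Rule for the calls: active = signal ratio slope over the read window, or its plate-corrected B-score, at least 3 SD from the plate mean, either direction; inactive = the rest.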 Shown is part of a subset that was picked to be rich in actives.
Biological target: ATP-sensitive inward rectifier potassium channel 1 (Homo sapiens) (UniProt P48048)
Experiment: ROMK potassium channel modulators, primary screen, cell-based, thallium flux, MLSMR library (AID 1918);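 note: B-score of the F/F0 ratio slope over 7 to 12 s after thallium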
Details: Tet-inducible ROMK, thallium flux fluorescence; at 10 µM; actives lie on both sides

ATP-sensitive inward rectifier potassium channel 1 (Homo sapiens), sequence (P48048 whole entry, looked up): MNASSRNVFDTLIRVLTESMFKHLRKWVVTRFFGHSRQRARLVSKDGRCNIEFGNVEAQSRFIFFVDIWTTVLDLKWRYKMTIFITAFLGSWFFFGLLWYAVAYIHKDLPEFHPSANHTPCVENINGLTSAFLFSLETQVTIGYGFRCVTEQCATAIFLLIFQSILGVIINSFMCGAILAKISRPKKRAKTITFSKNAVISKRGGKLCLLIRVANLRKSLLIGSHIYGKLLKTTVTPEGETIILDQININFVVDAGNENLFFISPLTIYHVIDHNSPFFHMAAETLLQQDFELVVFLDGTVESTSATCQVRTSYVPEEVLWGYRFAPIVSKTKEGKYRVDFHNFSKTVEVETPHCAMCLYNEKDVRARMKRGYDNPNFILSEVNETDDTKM

B-score, inactive:
COc1ccc(/C=C/C(=O)N2CCCC2)cc1OC 1.08, O=C(c1ccc2c(c1)C(=O)N(c1ccc(Cl)cc1)C2=O)N1CCN(c2ccccn2)CC1 0.202, COc1ccc(CC(NC(C)=O)C(=O)NC2CCN(C(=O)c3ccc(OC)c(OC)c3)CC2)cc1OC (stereo not drawn) -0.592, COc1ccc(-c2ccc(CNCCCN3CCOCC3)o2)cc1Cl -0.161, CC(C)C(c1nnnn1Cc1ccccc1)N1CCC(C(N)=O)CC1 (stereo not drawn) 0.519, Cc1c(NC(=O)Nc2ccccc2)cccc1[N+](=O)[O-] 1.03, COC(=O)CN1C(=O)N/C(=C/c2ccc(OC)c(C)c2OC)C1=O 1.31, Cc1cccc(N(CC(O)CN(C)C)S(=O)(=O)c2ccccc2)c1 (stereo not drawn) 0.476, CN(C)/C=C(/C(=O)c1ccccc1Cl)S(C)(=O)=O 0.383, COC(=O)Cn1cc(C(=O)c2cccs2)c2ccccc21 0.201, O=C(NCc1nnc(SCC(=O)N2CCC(Cc3ccccc3)CC2)o1)c1ccco1 -0.765, CN(C)S(=O)(=O)c1ccc(NC(=O)N2CCOCC2)cc1 -0.469, CSc1ccccc1NC(=O)CN(C)CC(=O)Nc1ccc(Cl)cc1[N+](=O)[O-] -1.12, COc1cc(NC(=S)NCc2ccc(S(N)(=O)=O)cc2)cc(OC)c1 2.23, c1ccc(-n2nnnc2-c2cccnc2)cc1 0.982, CCOC(=O)C1=C(CN2CCCCCC2)NC(=O)NC1c1cccc([N+](=O)[O-])c1 (stereo not drawn) -1.02, CCn1cc(C(=O)Nc2cc(C)ccc2C)c(=O)c2ccc(C)nc21 0.0033, O=C(N/N=C/c1ccc([N+](=O)[O-])cc1)c1c[nH]c2ccccc12 -0.0103, CN(C)/C=C/C(=O)c1cnc2sccn2c1=O -0.835, S=C(c1ccc(-c2ccccc2)o1)N1CCCCC1 -1.97, Cc1nc2sc3c(c2c(=O)n1NC(=O)CCl)CCCC3 -0.421, COc1ccc(C(=O)N2CC3(C)CC2CC(C)(C)C3)cc1OC (stereo not drawn) 0.464, O=S(=O)(NCc1ccco1)c1cnc(Cl)c(Cl)c1 0.266

B-score, active:
Cc1cccc(-n2c(SCC(=O)Nc3cccc(S(=O)(=O)NC4=NCCCCC4)c3)nc3ccccc3c2=O)c1C -5.4, COc1ccc(N=Cc2c(O)[nH]c3ccccc23)cc1OC 2.81, O=C(/C=C/c1ccc(Cl)c([N+](=O)[O-])c1)c1cccnc1 -6.38, CCOc1cc(/C=C(\C#N)c2nc(-c3cccs3)c(NC(C)=O)s2)ccc1O -2.6, CC1(C)C=C2[C@H]3CC[C@@H]4[C@@]5(C)CCC(=O)C(C)(C)[C@@H]5CC[C@@]4(C)[C@]3(C)CC[C@@]2(C(=O)O)CC1 3.78

— PubChem BioAssay AID1918 (Vanderbilt High Throughput Screening Facility, 2009)
